Results as given in PubChem BioAssay (NCATS).
Records with an inconclusive call do not appear. The source made the active and inactive calls. The call rests on the fitted dose curve; in most records, active means well fitted cell-killing curve with a large enough effect; inconclusive means small, poorly fitted or top-dose-only effect, or effect the other way; inactive means no such curve, though single readings can be large or run the other way.

Test: Quantitative High-Throughput drug screen in 47 multiple myeloma cell lines against the NCATS MIPE library collection: MOLP8_DSMZ cell viability assay (AID 1918977); further: nearly all actives have a fitted effect of over 45% in size;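 on viability (% of control): 100% = DMSO-only wells and 0% = media-only wells without cells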
Details: MOLP8 myeloma viability, CellTiter-Glo ATP luminescence, 48 h; series mostly up to 45.8 µM; viability (% of control): at the top concentration
Summary of the method: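 ATP-based luminescence (CellTiter-Glo, 5 min RT incubation) quantified surviving cells following two days' treatment with MIPE 4.0 agents at 37 °C, 5% CO2.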
Potency means the concentration at half of the fitted maximal effect.

| Structure (SMILES) | Potency | viability (% of control) |
| --- | --- | --- |
| CCOC(=O)N1CCN([N+]([O-])=NOc2cc(ON=[N+]([O-])N3CCN(C(=O)OCC)CC3)c([N+](=O)[O-])cc2[N+](=O)[O-])CC1 | 2350 nM (active) | – |
| N#CC(c1ccnc(NCCc2cccnc2)n1)c1nc2ccccc2s1 (stereo unspecified) | – | 6.18% (inactive) |
| CN[C@@H]1CN(c2ccc3c(=O)c(C(=O)O)cn(-c4nccs4)c3n2)C[C@@H]1OC | 6450 nM (active) | – |
| CCC(C)SSc1ncc[nH]1 (stereo unspecified) | 4180 nM (active) | – |
| CCOC(=O)c1c(CSc2ccccc2)n(C)c2cc(Br)c(O)c(CN(C)C)c12 | 5900 nM (active) | – |
| C[C@@H]1O[C@@H](O[C@H]2CC[C@@]3(C)[C@H](CC[C@@H]4[C@H]3C[C@@H](O)[C@]3(C)[C@@H](C5=CC(=O)OC5)CC[C@]43O)C2)C[C@H](O)[C@@H]1O[C@H]1C[C@H](O)[C@H](O[C@H]2C[C@H](O)[C@@H](O)[C@@H](C)O2)[C@H](C)O1 (stereo in doubt) | 152 nM (active) | – |
| CNC1CCC(N(Cc2cccc(-c3ccncc3)c2)C(=O)c2sc3ccccc3c2Cl)CC1 (stereo unspecified) | 16600 nM (active) | – |
| NS(=O)(=O)c1cc(Cl)c(Cl)c(S(N)(=O)=O)c1 | – | 121% (inactive) |
| CC[C@H](C)C(=O)O[C@H]1C[C@H](O)C=C2C=C[C@H](C)[C@H](CC[C@@H](O)C[C@@H](O)CC(=O)O)[C@H]21 | – | 72% (inactive) |
| CC[C@H](NC(=O)[C@H](C)NC)C(=O)N1C[C@@H](O)C[C@H]1Cc1c(-c2[nH]c3cc(F)ccc3c2C[C@H]2C[C@H](O)CN2C(=O)[C@H](CC)NC(=O)[C@H](C)NC)[nH]c2cc(F)ccc12 | – | 148% (inactive) |
| N#CC(c1ccc(Cl)cc1)c1c(Cl)cc(-n2ncc(=O)[nH]c2=O)cc1Cl (stereo unspecified) | – | 92.6% (inactive) |
| CCc1cc(-c2n[nH]c(C)c2-c2ccc3c(c2)OCCO3)c(O)cc1O | 2640 nM (active) | – |
| Cc1cn([C@@H]2C[C@@H](O)[C@H](CO)O2)c(=O)[nH]c1=O | – | 104% (inactive) |
| CC(C)(C)c1nc(-c2cccc(NS(=O)(=O)c3c(F)cccc3F)c2F)c(-c2ccnc(N)n2)s1 | 5900 nM (active) | – |
| CN[C@@H](C)[C@H]1[C@H](O)C[C@@]2(C)[C@@H]3CC[C@H]4C(C)(C)[C@@H](NC)CC[C@@]45C[C@@]35CC[C@]12C | – | 67.1% (inactive) |
| COC(=O)Nc1ccc(-c2nc(N3CCOCC3)c3cnn(C4CCN(C(=O)OC)CC4)c3n2)cc1 | 1480 nM (active) | – |
| COc1c(C)cnc(Cn2cnc3c(Cl)nc(N)nc32)c1C | 93.5 nM (active) | – |
| C[C@@H]1C[C@H]2[C@@H]3CCC4=CC(=O)C=C[C@]4(C)[C@@]3(F)[C@@H](O)C[C@]2(C)[C@@]1(O)C(=O)CO | – | 98% (inactive) |
| CC(C)n1c(C=C[C@H](O)C[C@H](O)CC(=O)O)c(-c2ccc(F)cc2)c2ccccc21 | 2960 nM (active) | – |
| Cc1nc(NC(=O)N2CCC[C@@H]2C(N)=O)sc1-c1csc(C(C)(C)C)n1 | 166 nM (active) | – |
| CCn1c(-c2nonc2N)nc2cncc(CNC3CCNCC3)c21 | 14800 nM (active) | – |
